This note sets out measurements from PubChem BioAssay (EPA / NIEHS).

Records with an inconclusive call do not appear. More than one record can exist for a structure, and the calls need not agree. The source made the active and inactive calls. How the source made its calls, unless noted: active means hit-call score of the fitted dose curve at least 0.9, where 1 is the maximum; inconclusive means response in the unintended direction; inactive means score below 0.9.

For assay [1], the system named is SRD5A2 (gene 6716). The experiment in a line: CCTE_Deisenroth_5AR_NBTE_ratio: CCTE's 5alpha-reductase NanoBRET Target Engagement Assay - Ratio, Deisenroth Lab (AID 2284322; active means hit-call score of the fitted dose curve at least 0.9, where 1 is the maximum; inactive means score below 0.9). The note with it: actives raise or lower the signal. The method in brief: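 Reverse-transfect HEK293T with pNLF1-C-SRD5A2, express 20 h. Pre-incubate cells with chemical 3 h (8-point series, 10 nM - 29.9 uM, duplicate). Add testosterone tracer, 2 h more. Add substrate/inhibitor, read donor and acceptor emission.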

Assay [2] can be described thus: IUF_NPC1_cytotoxicity_72hr: Cytotoxicity Assessment at 72 hours in the Leibniz Research Institute for Environmental Medicine (IUF) Neural Progenitor Cell Proliferation Assay (NPC1) (AID 2284332).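 Further: rising LDH signal means more cytotoxicity.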 In outline: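 hNPC spheres (fetal brain, gestational week 16-19) grown under proliferative EGF/FGF conditions, pH 7.2-7.6, were treated continuously for 72 h. Cytotoxicity came from LDH-coupled resazurin fluorescence in each well's supernatant.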

The nature of assay [3]: CCTE_Mundy_HCI_iCellGluta_NOG_NeuronCount: CCTE's Neurite Outgrowth Assay in iCellGluta cells for Neuron Count, Mundy Lab (AID 2284340).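 Further: cells fixed about 48 h after compound addition.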 In outline:
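Neuron count read by automated high-content imaging of Hoechst 33342 and betaIII-tubulin/Alexa Fluor-488 labelling in human iPSC glutamatergic neurons. Activity fitted relative to DMSO.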

A short description of assay [4]: CCTE_Mundy_HCI_iCellGluta_NOG_NeuriteCount: CCTE's Neurite Outgrowth Assay in iCellGluta cells for Neurite Count, Mundy Lab (AID 2284342).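 Further: chemical exposure about 48 hours starting 2 hours after plating.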
In assay [5] the test system is SERPINA7 (gene 6906). The experiment in a line: CCTE_GLTED_hTBG: CCTE's human Thyroxine-binding Globulin (TBG) Inhibition Assay, Great Lakes Toxicology and Ecology Division (GLTED) Lab (AID 2284343).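 Further: active chemicals lower fluorescence versus DMSO baseline by displacing probe.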 In outline: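 Measures how far test chemicals displace ANSA bound to purified human TBG. The read-out is fluorescence at 380 nm excitation and 475 nm emission, taken after 2 h of incubation.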

Assay [6] is described as follows: VALA_TUBHUV_Antagonist_TubuleLength: VALA Sciences human Umbilical Vein Endothelial Tubule Formation (TUBHUV) Antagonism Assay (AID 2284325). In outline:
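HUVEC–HDF co-culture (1:3) pre-grown 3 days with 10 ng/ml VEGF, then 3 days with compound plus VEGF. Fixed, nuclear and CD31 stained; total tubule length by imaging versus 0.1% DMSO; suramin 100 uM positive control.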

The nature of assay [7]: VALA_TUBIPS_Antagonist_CellCount: Viability Assessment in the VALA Sciences human iPS-derived Endothelial Tubule Formation (TUBIPS) Antagonism Assay (AID 2284335).
Assay [8] is described as follows: VALA_MIGHUV1_ScratchOnly_WoundArea: VALA Sciences human Umbilical Vein Endothelial Cell Migration (MIGHUV) Assay, Area of Scratch Wound Inhibited Recovery (AID 2284336). The method in brief: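 HUVEC monolayers (9000 cells/well) were scratched after 24 h, dosed within 30 min (six concentrations, triplicate, 0.1% DMSO), allowed 24 h recovery, then fixed. Hoechst-stained nuclei in the wound imaged; cytochalasin D as reference.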

Assay [9] can be described thus: VALA_TUBHUV_Agonist_TubuleLength: VALA Sciences human Umbilical Vein Endothelial Tubule Formation (TUBHUV) Agonism Assay (AID 2284337). In outline: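 HUVEC co-cultured with fibroblasts (1:3) 3 days in 10 ng/ml VEGF, then 3 days with compound plus VEGF; 0.1 % DMSO neutral control. Fixed, nuclear and CD31 stained; tubule length by fluorescence imaging.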
Assay [10] can be described thus: TAMU_PeakParms_SingleDonor1434_Asystole: Texas A&M University (TAMU) 1.5-hr Human Induced Pluripotent Stem Cell (iPSC)-derived Cardiomyocytes Calcium (Ca+2) Flux Assay for Cardiotoxicity: Asystole (quiescence of beating) (AID 2284328). The method in brief:
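Human iPSC-derived cardiomyocytes (donor 1434) were exposed to 0.2, 1, 10 and 100 uM compound in 0.5% DMSO for 90 min at 37C. Ca2+-dye fluorescence gave average peak frequency; POD is EC95, a 95% beat-rate drop versus DMSO.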

Assay [11] is described as follows: CCTE_Deisenroth_H295R-HTRF_384WELL_ESTRADIOL: CCTE's H295R-HTRF Assay Evaluation of Estradiol Concentration, Deisenroth Lab (AID 2284361; active means hit-call score of the fitted dose curve at least 0.9, where 1 is the maximum; inactive means score below 0.9). The following applies: actives raise or lower the signal. In outline: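 H295R cells exposed 48 h to chemicals at 0.001 - 100 uM final (nine points, triplicate); estradiol in conditioned medium measured by HTRF immunoassay, fitted bidirectionally versus DMSO. Viability by CellTiter-Glo on same plates.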

A short description of assay [12]: CCTE_Deisenroth_H295R-HTRF_384WELL_TESTOSTERONE: CCTE's H295R-HTRF Assay Evaluation of Testosterone Concentration, Deisenroth Lab (AID 2284373; active means hit-call score of the fitted dose curve at least 0.9, where 1 is the maximum; inactive means score below 0.9). The note with it: actives raise or lower the signal. The method in brief:
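Secreted testosterone was quantified by HTRF immunoassay of medium from human adrenocortical H295R cells after 48 h chemical exposure at 0.001–100 uM final. Gain or loss was fitted against DMSO. ATP-based viability was read on matched wells, five experimental replicates.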

The nature of assay [13]: CCTE_Deisenroth_H295R-HTRF_384WELL_CTOX: Cytotoxicity Assessment in CCTE's H295R-HTRF Assay, Deisenroth Lab (AID 2284380). In outline:
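H295R adrenocortical carcinoma cells plated 24 h, then exposed 48 h to nine-point series 0.001–100 uM final, triplicate, n=5. ATP measured by CellTiter-Glo 2.0 luminescence on same plates after medium collection; loss versus DMSO.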
(In general: TR-FRET usually uses a lanthanide donor and a delayed reading to cut background.)

A short description of assay [14]: VALA_TUBIPS_Agonist_CellCount: Viability Assessment in the VALA Sciences human iPS-derived Endothelial Tubule Formation (TUBIPS) Agonism Assay (AID 2284338).
Assay [15] is described as follows: VALA_MIGHUV1_ScratchOnly_CellCount: Viability Assessment in the VALA Sciences human Umbilical Vein Endothelial Cell Migration (MIGHUV) Assay, Scratch Wound Inhibited Recovery (AID 2284327). In outline:
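HUVEC scratched after 24 h culture, chemical added within 30 min at 6 concentrations in triplicate (0.1% DMSO vehicle). After 24 h recovery, fixed cells were counted by Hoechst nuclear imaging in the wound area.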

Broadly, the AC50 is the concentration giving half of the maximal activity seen. Turning to `CCC[CH2][Sn]([Cl])([CH2]CCC)[CH2]CCC`, the AC50 in assay [1] was 16.8 µM (active); in [2] it was 0.637 µM (active); in [3], 0.257 µM (active); in [4], 0.183 µM (active).

Consider `Brc1ccc(Oc2ccccc2)cc1`, for which, in assay [5], the AC50 is 45.4 µM (active).

`Nc1ccc(N=Nc2ccccc2)cc1`: the AC50 in [1] was 50 µM (active); in [5] it was 20.9 µM (active).

For `O=P(OCCCl)(OCCCl)OCCCl`, the call in assay [6], in assay [2], in assay [7], in assay [8] and in [9] was inactive.

Turning to `ClC1=C(Cl)[C@]2(Cl)[C@H]3[C@H]([C@@H]4C=C[C@H]3C4)[C@@]1(Cl)C2(Cl)Cl`, the outcome in assay [10] was inactive.

In the case of `Cc1cc(N=Nc2ccccc2C)ccc1N`, the AC50 in assay [1] is 50 µM (active); in assay [5], 4.38 µM (active).

In the case of `Nc1ccc(Oc2ccc(N)cc2)cc1`, in [5], the AC50 is 25.3 µM (active).

Regarding `Clc1ccc(Cl)c(Cl)c1`, the call in [8] was inactive.

Consider `[Cl-].[Cl-].[Hg+2]`, for which the AC50 in assay [1] was 75.4 µM (active); in assay [5], 27.6 µM (active).

`O=[N+]([O-])c1ccc(Oc2ccc(Cl)cc2Cl)cc1`: in assay [5], the AC50 is 5.39 µM (active). Also, the call in [11], in assay [12] and in assay [13] was inactive.

Consider `Oc1ccc2ccc3cccc4ccc1c2c34`, for which the compound was called inactive in [6], in assay [7], in [9] and in assay [14].

As to `CS(=O)(=O)NC(=O)c1cc(Oc2ccc(C(F)(F)F)cc2Cl)ccc1[N+](=O)[O-]`, the AC50 in [5] was 16.1 µM (active).

As for `Cc1ccc(N)c(N)c1`, the AC50 in assay [1] was 22.7 µM (active).

With `CN(C)[C@@H]1C(=O)C(C(N)=O)=C(O)[C@@]2(O)C(=O)C3=C(O)c4c(O)cccc4[C@@](C)(O)[C@H]3C[C@@H]12`, the result in assay [3] and in assay [4] was inactive.

Consider `C[C@]12C=CC3=C4CCC(=O)C=C4CC[C@H]3[C@@H]1CC[C@@H]2O`, for which, in assay [1], the outcome was inactive.

`CO[C@@H]1[C@H](OC(=O)NC(=O)CCl)CC[C@]2(CO2)[C@H]1[C@@]1(C)O[C@@H]1CC=C(C)C`: the outcome in assay [6], in [15], in [7], in assay [8], in assay [9] and in [14] was inactive. The AC50 in assay [14] was 0.168 µM (active).

Regarding `CCCCCCCCn1sccc1=O`, in assay [1], the AC50 was 71.1 µM (active). The result in assay [10] was inactive.

Consider `COc1cc(C=O)cc2c1[C@H](COC(N)=O)[C@]1(OC(C)=O)ON2C[C@H]2[C@@H]1N2C(C)=O`, for which, in [1], the result was inactive.
